Here are results for 67 compounds from PubChem BioAssay AID652115 (Broad Institute, 2013).

Structures are written as SMILES. Hit rate of the full screen: of about 330,000 compounds, about 3,800 (1.2%) were called active. This excerpt belongs to a sample that is enriched for actives. Unmarked numbers belong to inactive results. Rule as the data show it: active = inhibition above about 15%; inconclusive = no clear call, values can overlap the other calls; inactive = below that.

Sequence of NAD-dependent protein deacylase sirtuin-5, mitochondrial (Homo sapiens) (Q9NXA8 whole entry, looked up): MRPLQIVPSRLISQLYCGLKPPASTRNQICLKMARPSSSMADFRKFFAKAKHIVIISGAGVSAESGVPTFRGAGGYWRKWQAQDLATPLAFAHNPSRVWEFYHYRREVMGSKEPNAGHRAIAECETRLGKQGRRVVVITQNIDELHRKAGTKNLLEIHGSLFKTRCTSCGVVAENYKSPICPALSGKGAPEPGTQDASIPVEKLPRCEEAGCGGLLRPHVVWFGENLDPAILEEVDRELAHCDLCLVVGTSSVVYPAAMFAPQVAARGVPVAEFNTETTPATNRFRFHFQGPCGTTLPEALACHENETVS

The assay addresses NAD-dependent protein deacylase sirtuin-5, mitochondrial (Homo sapiens) (UniProt Q9NXA8). Nature of the assay: blockers of sirtuin-5 deacylase activity – biochemical, fluorescence imaging, single point, set 5, primary screen (AID 652115). To be noted: Purified SirT5, succinyl-peptide AMC, trypsin-coupled fluorescence; at 15 µM; active compounds read high.
Broadly, the inhibition is the relative decrease from the control value, in per cent. For `Cc1ccc(S(=O)(=O)N(C)C[C@@H]2Oc3ccc(NC(=O)Cc4cn(C)c5ccccc45)cc3C(=O)N([C@@H](C)CO)C[C@@H]2C)cc1`, the inhibition is 4.27%. In the case of `CC(C)C(=O)Nc1ccc2c3c(cccc13)CC2` it was 18.7% (active). The result for `O=C(Cc1ccccc1)N1C[C@H]2[C@@H](c3ccccc31)[C@H](CO)N2C(=O)c1ccc(F)cc1` reads 0.689%; that for `C[C@@H]1CN([C@@H](C)CO)S(=O)(=O)c2ccc(/C=C/c3ccccc3)cc2O[C@H]1CN(C)Cc1cccnc1`, 5.97%.

For `CN(C)C(=O)c1ccc(-c2ccc(C3[C@@H]4CN(C(=O)Nc5ccccc5)C[C@H]3N4)cc2)cc1` (some centres not stated), the inhibition is -1.69%. In the case of `COc1ccc(CN(C)C[C@H]2Oc3c(NS(=O)(=O)c4ccccc4)cccc3C(=O)N([C@@H](C)CO)C[C@H]2C)cc1` it was 26.9% (active); in that of `CC(C)c1nnc(NC(=O)CCC(=O)N2CCN(c3cccc(Cl)c3)CC2)s1`, 0.459%; in that of `N#C[C@H]1[C@H](c2ccc(-c3cccc(F)c3)cc2)[C@@H](CO)N1C(=O)NC1CCCC1`, 3.71%. For `COCCNc1nc(NCc2ccc(NC(C)=O)cc2)c2sccc2n1`, the inhibition is 16.4% (active). Consider `O=C(C[C@@H]1C[C@@H]2c3cc(NC(=O)Nc4ccc(F)cc4)ccc3O[C@@H]2[C@H](CO)O1)NCC(F)(F)F`, for which the inhibition is -3.74%. The result for `CN(C)CC(=O)Nc1ccc2c(c1)[C@H]1C[C@H](CC(=O)NCc3ccc4c(c3)OCO4)O[C@@H](CO)[C@H]1O2` reads 0.927%. In the case of `CC(=O)N[C@@H]1CC[C@@H](CCNC(=O)C2CC2)O[C@H]1CO` it was -0.463%. The result for `O=C(C[C@H]1C=C[C@H](NC(=O)Cc2ccccn2)[C@@H](CO)O1)NCCc1ccccc1` reads 6.76%. Take `CCC(=O)Nc1ccc2c(c1)C(=O)N(C)[C@H]1CC[C@H](CC(=O)NCCOC)O[C@@H]1CO2`: the inhibition was 2.38%. As to `Cc1noc(C)c1S(=O)(=O)N(C)C[C@H]1Oc2ccc(NC(=O)C3CCCCC3)cc2C(=O)N([C@H](C)CO)C[C@@H]1C`, the inhibition was -3.3%. In the case of `CC(C)(O)C#Cc1ccc(CNC[C@H]2O[C@@H](n3cnc4c(=O)[nH]c(N)nc43)[C@H](O)[C@@H]2O)s1` it was -5.95%; in that of `O=C(Cc1ccccc1)N[C@H]1C=C[C@H](CC(=O)N2CCCCC2)O[C@@H]1CO`, 1.42%. The result for `O=S(=O)(c1ccccc1F)N1[C@@H]2CNC[C@H]1C2c1ccc(-c2cncnc2)cc1` (some centres not stated) reads -2.66%. As to `Cc1noc(C)c1NC(=O)N[C@@H]1C=C[C@@H](CC(=O)Nc2ccccc2)O[C@H]1CO`, the inhibition is 32.2% (active).

For `O=S(=O)(Cc1ccccc1)N1CCCCN2[C@@H](CO)[C@@H](c3ccc(-c4ccc(F)cc4)cc3)[C@@H]2C1`, the inhibition is 4.06%. In the case of `COC1=C/C(=C/c2c(N)n3nc(CC(=O)N4CCOCC4)sc3nc2=O)C=CC1=O` it was 15.9% (active); in that of `CC=Cc1ccc2n(c1=O)C[C@H]1[C@H](CO)[C@@H](C(=O)N3CCCCC3)N(Cc3ccccn3)[C@@H]21` (mixture of isomers), 3.91%; in that of `Cc1ccccc1S(=O)(=O)N[C@@H]1CC[C@H](CCn2cc(-c3ccc(F)cc3)nn2)O[C@@H]1CO`, -4.75%. In the case of `OC[C@H]1[C@H](c2ccc(-c3cccnc3)cc2)[C@H]2CN(Cc3ccccn3)CCCCN21` it was 15.6% (active); in that of `CS(=O)(=O)c1ccc2nc(NC(=O)c3ccc(Cl)nc3)sc2c1`, 2.94%; in that of `CN1C(=O)c2cc(NC(=O)Cc3cccs3)ccc2OC[C@@H]2O[C@@H](CC(=O)N[C@@H]3CCN(Cc4ccccc4)C3)CC[C@H]21`, -2.4%. `Cc1ccc(S(=O)(=O)Nc2ccc3c(c2)C(=O)N([C@@H](C)CO)C[C@@H](C)[C@H](CN(C)Cc2ccc4c(c2)OCO4)OCCCC[C@@H](C)O3)cc1`: the inhibition was 4.41%.

Consider `Cc1noc(C)c1S(=O)(=O)N(C)C[C@@H]1Oc2ccc(NC(=O)C3CC3)cc2CC(=O)N([C@@H](C)CO)C[C@@H]1C`, for which the inhibition is 1.59%. Turning to `CC(C)(C)OC(=O)N[C@H](C(=O)OC(C)(C)C)c1ccc(Br)cc1`, the inhibition is 0.762%. The result for `O=C(Nc1ccc(C(F)(F)F)cc1)N[C@@H]1CC[C@H](CCNC(=O)c2ccccc2F)O[C@@H]1CO` reads 0.363%; that for `C[C@H]1CN([C@@H](C)CO)C(=O)Cc2cc(NS(=O)(=O)c3ccccc3)ccc2O[C@@H]1CN(C)Cc1ccc(C(=O)Nc2ccccc2N)cc1`, -3.96%; that for `Cc1ccc(NC(=O)Cc2nnc(SCC(=O)Nc3nncs3)n2C)cc1`, 17.8% (active). The result for `COc1ccc(NC(=O)Nc2cccc3c2O[C@H](CN(C)S(=O)(=O)c2cccs2)[C@H](C)CN([C@@H](C)CO)C3=O)cc1` reads 1.18%; that for `O=C1NN(c2ccccc2)C(=O)/C1=C/c1ccc(-c2cccc(C(=O)O)c2)o1`, 8.67%.

Turning to `C/C=C/c1ccc2c(c1)O[C@H](CN(C)Cc1cccc(F)c1)[C@H](C)CN([C@H](C)CO)S2(=O)=O`, the inhibition is 18% (active). The result for `CN1c2ccc(C3=CCCCC3)cc2[C@@H]2[C@@H](CCN2C(=O)Nc2cc(F)ccc2F)[C@@H]1CO` reads 1.41%; that for `O=C1CCC(C(=O)N2CCC(O)(c3ccccc3)CC2)CN1CCc1ccccc1` (configuration not stated), 15.1% (active); that for `CN(C)S(=O)(=O)c1ccc(C(=O)NCCN=C2NS(=O)(=O)c3ccccc32)cc1`, 15.2% (active). In the case of `CCNC(=O)C[C@H]1CC[C@@H]2[C@H](COC[C@H](O)CN2C(=O)Nc2c(C)noc2C)O1` it was -2.07%. Consider `O=S(=O)(c1ccccc1)N1C[C@@H]2[C@H](c3ccccc31)[C@H](CO)N2Cc1ccccn1`, for which the inhibition is 1.34%.

On to `C/C=C/c1ccc2c(c1)O[C@H](CN(C)Cc1ccccc1)[C@H](C)CN([C@@H](C)CO)S2(=O)=O`, for which the inhibition is 3.6%.

`COc1ccc2c3c(n(C)c2c1)[C@H](CO)N(C)CC31CN(S(=O)(=O)c2cccc(C)c2)C1`: the inhibition is 4.2%. As for `CN1[C@@H]2c3ccc(-c4cccc(F)c4)c(=O)n3C[C@@H]2[C@@H](CO)[C@@H]1C(=O)NC1CCC1`, the inhibition was 1.95%. In the case of `CO[C@H]1CN(C)C(=O)c2ccc(NC(=O)CC(F)(F)F)cc2OC[C@@H](C)N(C(=O)c2ccccc2F)C[C@@H]1C` it was 4.25%.

`C[C@H](CO)N1C[C@H](C)[C@@H](CN(C)S(=O)(=O)c2ccccc2)Oc2ccc(NC(=O)Nc3ccc(F)cc3)cc2CC1=O`: the inhibition was 3.49%. In the case of `Cc1ccc(S(=O)(=O)Nc2ccc3c(c2)CC(=O)N([C@@H](C)CO)C[C@H](C)[C@H](CN(C)Cc2ccc(C(=O)Nc4ccccc4N)cc2)O3)cc1` it was 3.56%; in that of `Cc1c(C(=O)NCCN2CCOCC2)sc2nc(-c3ccc(F)cc3)cn12`, 26.8% (active). For the compound `COCC(=O)N1CC(=O)N2[C@H](CO)[C@@H](c3ccc(C#CC4CCCC4)cc3)[C@H]2C1`, the inhibition was 0.692%. In the case of `Cc1cccc(OCC(=O)Nc2ccccc2F)c1` it was -2.03%; in that of `COCC#Cc1cnc2c(c1)C(=O)N([C@H](C)CO)C[C@H](C)[C@H](CN(C)C(=O)C1CCOCC1)O2`, 3.88%; in that of `O=C(CN1CCOCC1)N[C@@H]1CC[C@@H](CCNC(=O)C2CCCCC2)O[C@@H]1CO`, 7.91%. In the case of `COc1ccccc1CNC(=O)C[C@H]1C[C@@H]2c3cc(NC(=O)Nc4ccccc4F)ccc3O[C@@H]2[C@H](CO)O1` it was -5.72%; in that of `COc1ccc(S(=O)(=O)NCCc2c[nH]c3ccccc23)cc1OC`, 21.4% (active). The result for `Cc1ccc(C(=O)COC(=O)CCN2C(=O)C3C4CCC(C4)C3C2=O)cc1C` (configuration not stated) reads -2.42%.

Regarding `CCNC(=O)c1cc2c(c(-c3cccc(C4=CCCC4)c3)n1)[C@H](CCO)N([S@@](=O)C(C)(C)C)C2`, the inhibition was 13.7%.

On to `Cc1ccccc1NC(=O)Cn1c(=O)n(CC2CCCO2)c(=O)c2ccccc21` (configuration not stated), for which the inhibition was -0.914%. In the case of `Cc1ccc(S(=O)(=O)N(C)C[C@@H]2OCCCC[C@@H](C)Oc3ccc(NS(=O)(=O)c4ccccc4)cc3C(=O)N([C@H](C)CO)C[C@@H]2C)cc1` it was 15%; in that of `C[C@@H]1CN([C@@H](C)CO)C(=O)Cc2cc(NS(=O)(=O)c3cccs3)ccc2O[C@@H]1CN(C)C(=O)Nc1ccc(C(F)(F)F)cc1`, 3.48%. Turning to `CCN1/C(=C\c2ccc3ccccc3[n+]2CC)Sc2cc(C)ccc21`, the inhibition is 28.6% (active). In the case of `C[C@@H]1CN([C@H](C)CO)S(=O)(=O)c2ccc(C#CCN(C)C)cc2O[C@H]1CN(C)C(=O)CC1CC1` it was 2.43%; in that of `C[C@H](CO)N1C[C@H](C)[C@@H](CN(C)C)Oc2ncc(-c3cccc(F)c3)cc2C1=O`, -1.97%.

Take `COc1ccc2c3c(n(C)c2c1)[C@@H](CO)NCC31CCN(CC2CCCC2)CC1`: the inhibition is -0.874%. For the compound `C[C@@H]1CN([C@@H](C)CO)S(=O)(=O)c2ccc(C#CCC3CCCC3)cc2O[C@H]1CN(C)Cc1ccc(C(=O)O)cc1`, the inhibition was 17.1% (active).

For the compound `COc1ccccc1-c1ccc([C@H]2[C@H](CO)N(C(=O)C3CC3)C23CN(C(C)=O)C3)cc1`, the inhibition is 2.52%. In the case of `C[C@@H]1CN([C@@H](C)CO)C(=O)c2ccccc2-c2ccccc2CO[C@H]1CN(C)C(=O)Nc1ccccc1` it was -1.46%; in that of `COc1ccccc1-c1cnc2c(c1)C(=O)N([C@@H](C)CO)C[C@@H](C)[C@H](CN(C)Cc1cccnc1)O2`, 0.854%.

With `C[C@@H]1CN([C@H](C)CO)C(=O)c2cc(C#CC3CCCC3)cnc2O[C@H]1CN(C)S(C)(=O)=O`, the inhibition was -4.07%.
